In the library only some 7.3% were active in any assay of this set; here they are far more common.
FMDV antiviral – High Throughput Screening for Foot and Mouth Disease Virus Antivirals; FMDV antiviral cell-based qHTS; Potency, µM (series often up to 57.9 µM), inactives show at the highest dose activity change, negative = inhibition, hits mostly inhibitors; 410,000 tested, 1.2% active; AID 1159524, 2015; calls by dose curve; tested in HEK293T cells; further: read-out not given here; potency means the concentration at half of the fitted maximal effect; nearly all actives have a fitted effect of over 45% in size
HCMV inh – qHTS Assay for inhibitors of the human cytomegalovirus (HCMV) | HFF cells, HCMV-luciferase reporter, 72 h; hits give low values | activity change, negative = inhibition, % at 57.5 µM | 410,000 tested, 4.5% active | AID 1259415, 2018; in the data active means activity change below about -60%; inconclusive means no clear call, values can overlap the other calls; inactive means above about -39%
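HFF cells seeded 16 h at 37C, treated with compounds, infected with luciferase-reporter HCMV at MOI 1 PFU/cell; luciferase read at 72 h post infection, normalized to buffer-only and Salinomycin controls.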
VACV mCherry inh – qHTS for Stage-Specific Inhibitors of Vaccinia Orthopoxvirus: mCherry Reporter Primary qHTS; Vaccinia virus mCherry reporter infection, fluorescence; Potency, µM (highest dose often 36.5 µM), for the others: at the top dose activity change, negative = inhibition, actives largely listed as inhibitors; 310,000 tested, 0.63% active; AID 720579, 2013; calls by dose curve; tested in A549 cells; further: potency means the concentration at half of the fitted maximal effect; nearly all actives have a fitted effect of over 35% in size
HCV inhibitor – qHTS Assay for Inhibitors of Hepatitis C Virus (HCV) | Huh7.5.1 HCVcc-Cre infection, luciferase reporter, 44 h | Potency, µM (highest dose often 41.8 µM), for inactives: at the top dose activity change, negative = inhibition, usual class: inhibitors | 340,000 tested, 3.4% active; active means well fitted inhibition curve with a large enough effect; inconclusive means small, poorly fitted or top-dose-only effect, or another doubt; inactive means no such curve, though single readings can be large or run the other way; further: potency means the concentration at half of the fitted maximal effect
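Infectious HCVcc-Cre (~0.5 moi) was added to cells just after compound, with cells seeded 4 h earlier at 1,000 per well. Luciferase activity after 44 h culture reported infection; substrate was incubated 15 min at room temperature before reading.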
Vaccinia Venus – qHTS for Stage-Specific Inhibitors of Vaccinia Orthopoxvirus: Venus Reporter Primary qHTS. Vaccinia virus Venus reporter expression, fluorescence. Potency, µM (top dose mostly 36.5 µM), without a hit: at the highest dose activity change, negative = inhibition, hits mostly inhibitors. 330,000 tested, 0.46% active. AID 720580, 2013; calls by dose curve; tested in A549 cells; further: potency means the concentration at half of the fitted maximal effect; nearly all actives have a fitted effect of over 30% in size
An asterisk follows results filed as active; [ ] = remark or other dose. On the % scale 0 is the no-effect control and ±100 the full control effect.

`Cc1c(Cl)cccc1NC(=O)C(=O)NCCc1csc(-c2ccc(C(F)(F)F)cc2)n1` gave FMDV antiviral -23%, HCMV inh 33, VACV mCherry inh -15% and Vaccinia Venus -15%.
For CCOC(=O)c1cnc(-n2nc(C)cc2C)nc1Nc1ccc(OC)cc1 the results were FMDV antiviral 13%, HCMV inh -32 and HCV inhibitor 11µM*.
`CN(C)/C=C(/C(=O)c1ccc(Cl)cc1)S(C)(=O)=O` gave FMDV antiviral -6%, HCMV inh -103*, VACV mCherry inh -2%, HCV inhibitor 24% and Vaccinia Venus 2%.
CN(C)c1ccc(/C=C/c2ccnc3ccccc23)c(F)c1 was read as VACV mCherry inh inactive and Vaccinia Venus 15%.
Screening CN(C)C(CNc1ncnc2sc3c(c12)CCCCC3)c1ccco1 (configuration not stated) returned FMDV antiviral inconclusive, HCMV inh -68*, VACV mCherry inh -9%, HCV inhibitor inconclusive and Vaccinia Venus -5%.
`Cc1ccc(OCC(=O)NNC(=O)Cn2c(=O)cnc3ccccc32)cc1` gave FMDV antiviral 7%, HCMV inh -97*, VACV mCherry inh -12%, HCV inhibitor -9% and Vaccinia Venus -2%.
O=C(NC1CCN(Cc2ccc(Cl)cc2)CC1)c1cn(-c2ccccc2)nc1-c1cccnc1 was read as FMDV antiviral -14%, HCMV inh -13 and HCV inhibitor 11µM*.
`CC(=O)c1ccc(NC(=O)C(C)Sc2nnc(-c3ccncc3)n2C2CC2)cc1` (configuration not stated) gave FMDV antiviral -23%, HCMV inh -64*, VACV mCherry inh -20%, HCV inhibitor 8% and Vaccinia Venus -10%.
Cc1ccc(-c2noc(CCC(=O)Nc3ccc(F)cc3Cl)n2)cc1 was read as FMDV antiviral 14%, HCMV inh 0, VACV mCherry inh -11%[7.34 µM] and Vaccinia Venus -8%[7.34 µM].
`CC(=O)c1cccc(NC(=O)C2Cc3c(-c4cccc(C(C)=O)c4)ccnc3O2)c1` (configuration not stated) gave FMDV antiviral 22µM*, HCMV inh inconclusive, VACV mCherry inh 2% and Vaccinia Venus -3%.
`Cc1ccc(-n2ncc3c2CCCC3NC(=O)c2ccoc2)cc1C` (configuration not stated) gave FMDV antiviral -28%, HCMV inh inconclusive, VACV mCherry inh inconclusive, HCV inhibitor inconclusive and Vaccinia Venus -25%.
`CCSc1nc2c([nH]c3ccccc32)c(=O)n1-c1ccc(OC)cc1` gave FMDV antiviral -5%, HCMV inh 42, VACV mCherry inh 0% and Vaccinia Venus 11%.
`COc1cccc(CN(C)CC(=O)Nc2ccccc2C(C)C)c1` gave FMDV antiviral inconclusive, HCMV inh -65*, VACV mCherry inh -1%, HCV inhibitor -18% and Vaccinia Venus -2%.
CCOC(=O)c1ccc(NC(=O)CCc2nc(-c3ccc(Cl)cc3)no2)cc1 was read as FMDV antiviral inconclusive, HCMV inh -34, VACV mCherry inh -22%, HCV inhibitor inconclusive and Vaccinia Venus -26%.
For CC1CCN(C(=O)c2[nH]cnc2C(=O)N(C)Cc2ccccc2)CC1 the results were FMDV antiviral 1%, HCMV inh -62*, VACV mCherry inh -11%, HCV inhibitor -8% and Vaccinia Venus -4%.
`CCOc1ccc(C(=O)C2CCN(C(=O)c3ccccc3C(=O)O)CC2)cc1` gave FMDV antiviral -3%, HCMV inh 7 and HCV inhibitor 10%.
`Cc1ccc(C(=O)NCC2CCCN2S(=O)(=O)c2ccc(C)cc2)cc1` (configuration not stated) gave FMDV antiviral 11%, HCMV inh -6, VACV mCherry inh inactive, HCV inhibitor -20% and Vaccinia Venus -15%.
Screening CCn1c(SCC(=O)N2CCCc3ccccc32)nc2ccccc2c1=O returned FMDV antiviral inconclusive, HCMV inh inconclusive, VACV mCherry inh inconclusive, HCV inhibitor 5µM* and Vaccinia Venus -25%.
CCOc1ccccc1CNS(=O)(=O)c1ccc2[nH]c(=O)ccc2c1 was read as FMDV antiviral -14%, HCMV inh 6, VACV mCherry inh 2% and Vaccinia Venus -1%.
Screening COc1ccc(C)cc1Nc1n[n+](-c2ccccc2)c(-c2c(Cl)cccc2Cl)s1 returned FMDV antiviral 0%, HCMV inh -100*, VACV mCherry inh inconclusive, HCV inhibitor -24%[8.37 µM] and Vaccinia Venus 10µM*.
`COc1ccc(/C=N/NC(=O)c2cccnc2)cc1CN1CCCc2ccccc21` gave FMDV antiviral inconclusive, HCMV inh -13, VACV mCherry inh -4%, HCV inhibitor -17% and Vaccinia Venus -3%.
`COc1ccc(OC)c(NC(=O)CCCOc2cc(=O)n(C)c3ccccc23)c1` gave FMDV antiviral -10%, HCMV inh 6, VACV mCherry inh -12% and Vaccinia Venus 1%.
O=[N+]([O-])c1ccc(Oc2cccc(F)c2)c2ccncc12 was read as FMDV antiviral inconclusive, HCMV inh -25, HCV inhibitor 4µM* and Vaccinia Venus -29%.
For CCC(=O)Nc1cc(-c2cccc(C)c2)nn1-c1ccccc1 the results were FMDV antiviral 11%, HCMV inh 91, VACV mCherry inh -7% and Vaccinia Venus -3%.
`COc1ccc(N2CCC(CNC(=S)Nc3c(C)cc(C)cc3C)C2)cc1` (configuration not stated) gave FMDV antiviral 0%, HCMV inh -70* and HCV inhibitor inconclusive.
For CCc1c(C)c(C#N)c2[nH]c3ccccc3n2c1=S the results were FMDV antiviral inconclusive, HCMV inh -102*, VACV mCherry inh -8%, HCV inhibitor inconclusive and Vaccinia Venus 6%.
O=C(Cc1ccc([N+](=O)[O-])cc1)N1CCCCCC1 was read as FMDV antiviral 24%, HCMV inh -7, VACV mCherry inh -10%, HCV inhibitor -8% and Vaccinia Venus -6%.
COc1cc2c(=O)c(C(=O)c3ccc(C)c(C)c3)cn(Cc3ccccc3F)c2cc1OC was read as FMDV antiviral inconclusive, HCMV inh -72*, VACV mCherry inh -17% and Vaccinia Venus -8%.
CN1/C(=C\C=N\NC(=O)c2ccc(O)cc2)C(C)(C)c2ccccc21 was read as FMDV antiviral 28µM*, HCMV inh -90*, VACV mCherry inh inactive, HCV inhibitor inconclusive and Vaccinia Venus 38%.
`O=C(c1ccncc1)N1CCC2(CCC(CNC(=O)C3(N4CCOCC4)CCCCC3)O2)CC1` (configuration not stated) gave FMDV antiviral -4%, VACV mCherry inh 5% and Vaccinia Venus 10%.
For Cc1ccc(N(C(=O)c2snc(C(N)=O)c2N)C(C(=O)NCCC(C)C)c2ccco2)cc1 (configuration not stated) the results were FMDV antiviral -21%, HCMV inh -63* and HCV inhibitor 32µM*.
Screening COc1cc2c(=O)[nH]c3cc([N+](=O)[O-])ccc3c2cc1[N+](=O)[O-] returned FMDV antiviral -13%, HCMV inh -94*, VACV mCherry inh inconclusive and Vaccinia Venus -17%.
